Experimental data reported in the supplement of paper PMC10981050.
Several values for one entry are separate records, joined by “and”; a condition that tells them apart may be missing. Equal values may be shown once. Where a name gives a salt, the structure may show the parent alone.

Experiments:
Test in all cases: cell viability relative to vehicle control; higher = less cytotoxic
Details in all cases: 10 µM
K562 = tested on: K562
In short: (§1)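 Each screen used CRISPR-edited mutant and wild-type clones from four leukaemia lines. Compounds were acoustically dispensed at a single 10 µM dose, and CellTiter-Glo luminescence was read after 48 h with the supernatant first removed. Viability was analysed in Genedata Screener and given as percent of the on-plate vehicle control.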

MARIMO = tested on: MARIMO
In short: as §1

MOLM14 = tested on: MOLM14
In short: as §1

OCI-AML2 = tested on: OCI-AML2
In short: as §1

| Compound | cell viability (K562; SRSF2 genotype: SRSF2 P95H/wt) | cell viability (K562; SRSF2 genotype: SRSF2 wt/wt) [%] | cell viability (MARIMO; SRSF2 genotype: SRSF2 P95H/wt) [%] | cell viability (MARIMO; SRSF2 genotype: SRSF2 wt/wt) [%] | cell viability (MOLM14; SRSF2 genotype: SRSF2 P95H/wt) [%] | cell viability (MOLM14; SRSF2 genotype: SRSF2 wt/wt) [%] | cell viability (OCI-AML2; SRSF2 genotype: P95H/wt) [%] | cell viability (OCI-AML2; SRSF2 genotype: wt/wt) [%] |
| --- | --- | --- | --- | --- | --- | --- | --- | --- |
| COc1cc2nc(N(C)CCCNC(=O)C3CCCO3)nc(N)c2cc1OC (stereo unspecified) [Alfuzosin hydrochloride (Uroxatral)] | 97% and 98.6% | 95.3 | 91.3 | 98.1 | 96.7 | 97.5 | 90.7 | 103 |
| CC(C)OC(=O)CCC/C=C\C[C@@H]1[C@@H](/C=C/C(F)(F)COc2ccccc2)[C@H](O)C[C@@H]1O [Tafluprost] | 85.8% and 90.8% | 92.1 | 85 | 96.2 | 89.3 | 97.7 | 90.6 | 95 |
| Cc1ccc(C(=O)c2cc(O)c(O)c([N+](=O)[O-])c2)cc1 [Tolcapone] | 107% and 113% | 112 | 109 | 111 | 106 | 109 | 113 | 97.3 |
| CN1CCN(C2CCN(C(=O)Nc3cc(Oc4ccc(NC(=O)C5(C(=O)Nc6ccc(F)cc6)CC5)c(F)c4)ccn3)CC2)CC1 [Golvatinib (E7050)] | 5.46% and 7.13% | 10.1 | 61.6 | 58.9 | 4.27 | 8.67 | 7.56 | 18.6 |
| CN(C)c1cccc(-c2c3c(=O)n(-c4ccccc4Cl)[nH]c3cc(=O)n2C)c1 | 100% and 98.2% | 101 | 109 | 126 | 104 | 99.7 | 101 | 114 |
| O=C(Nc1cc2cc[nH]c2cn1)c1ccccc1 | 45.9% and 44.5% | 43 | 43.3 | 45.8 | 49.3 | 51.1 | 38.6 | 39.3 |
| FC(F)(F)c1ccc(/C=C/c2nc(COc3ccc(CCCCn4ccnn4)cc3)co2)cc1 [Mubritinib (TAK 165)] | 68.1% and 58.5% | 56.7 | 67.2 | 61.8 | 70.1 | 55.5 | 49.2 | 47 |
| C[C@H]1[C@H](C)CC[C@]2(C(=O)O)CC[C@]3(C)C(=CC[C@@H]4[C@@]5(C)CCC(=O)C(C)(C)[C@@H]5CC[C@]43C)[C@H]12 [Ursonic acid] | 37.2% and 50.8% | 55.8 | 27.6 | 19 | 28.4 | 19.4 | 24.6 | 16.9 |
| CC(=O)Nc1cccc2c1c(Sc1ccc(Cl)cc1)c(C)n2CC(=O)O | 108% and 110% | 100 | 108 | 112 | 105 | 106 | 101 | 108 |
| Cc1ncc(CO)c(CO)c1O [Metadoxine] | 99.4% and 100% | 104 | 98.1 | 103 | 101 | 103 | 101 | 114 |
| COc1cc2c(cc1OC)CN(C(=O)/C=C/c1c(-c3ccccc3)n(C)c3ncccc13)CC2 | 63.9% and 81.1% | 71.3 | 69.1 | 70.5 | 47.7 | 44.2 | 51.6 | 49 |
| Cc1ccc(-n2nc(C(C)(C)C)cc2NC(=O)NCc2cc(F)ccc2Oc2ccc3c(cnn3CCO)c2)cc1 [Pexmetinib (ARRY-614)] | 17.1% and 26.4% | 23.6 | 68 | 69.4 | 32.8 | 25.9 | 50 | 54.4 |
| CCCCCCCC/C=C\CCCCCCCCCCCC(=O)O [Erucic acid] | 99.7% and 96.1% | 103 | 101 | 107 | 104 | 107 | 100 | 110 |
| COC(=O)N1CCN(Cc2cccc(NC(=O)Nc3ccc(C)nc3)c2F)CC1 | 89.4% and 89.7% | 96.5 | 91.9 | 94.2 | 100 | 99.9 | 88.4 | 87.2 |
| O=C(c1cc(Cc2n[nH]c(=O)c3ccccc23)ccc1F)N1CCN(C(=O)C2CC2)CC1 | 92.6% and 101% | 97.2 | 84 | 96.1 | 59.4 | 31 | 44.6 | 58 |
| C/C=C(/C)C(=O)O[C@H]1[C@@H](OC(C)=O)c2c(ccc3ccc(=O)oc23)OC1(C)C [(+)-Praeruptorin A] | 92.3% and 98.4% | 90.2 | 84.5 | 93.9 | 82.8 | 93.3 | 90.3 | 104 |
| CC(C)NC[C@@H](C(=O)N1CCN(c2ncnc3c2[C@H](C)C[C@H]3O)CC1)c1ccc(Cl)cc1 [Ipatasertib (GDC-0068)] | 90.8% and 87.6% | 86.3 | 80.8 | 80 | 51.1 | 56.6 | 72.1 | 81.2 |
| CC(C)n1ncnc1-c1cn2c(n1)-c1ccc(O[C@@H](C)C(N)=O)cc1OCC2 | 103% and 99.5% | 105 | 48.3 | 46.3 | 50.9 | 62.9 | 18.5 | 34.3 |
| CC1(C)CCC[C@](C)([C@H]2CC[C@]3(C)[C@@H]2[C@H](O)C[C@@H]2[C@@]4(C)CC[C@H](O)C(C)(C)[C@@H]4[C@@H](O)C[C@]23C)O1 [Panaxatriol] | 105% and 99.1% | 97.5 | 103 | 105 | 98.6 | 103 | 102 | 109 |
| Nc1ncnc2c1ncn2C1CC(O)C(CO)O1 (stereo unspecified) [2'-Deoxyadenosine monohydrate] | 113% and 106% | 105 | 96.4 | 94.5 | 102 | 99.6 | 95.5 | 96.5 |
| COc1ccc([C@@H]2CC(=O)c3c(O)cc(O)cc3O2)cc1O [Hesperetin] | 105% and 99.8% | 100 | 93.3 | 112 | 107 | 108 | 86.7 | 94.8 |

| Compound | cell viability (K562; SRSF2 genotype: SRSF2 P95H/wt) | cell viability (K562; SRSF2 genotype: SRSF2 wt/wt) [%] | cell viability (MARIMO; SRSF2 genotype: SRSF2 P95H/wt) [%] | cell viability (MARIMO; SRSF2 genotype: SRSF2 wt/wt) [%] | cell viability (MOLM14; SRSF2 genotype: SRSF2 P95H/wt) [%] | cell viability (MOLM14; SRSF2 genotype: SRSF2 wt/wt) [%] | cell viability (OCI-AML2; SRSF2 genotype: P95H/wt) [%] | cell viability (OCI-AML2; SRSF2 genotype: wt/wt) [%] |
| --- | --- | --- | --- | --- | --- | --- | --- | --- |
| CC(C)c1onc(-c2c(Cl)cccc2Cl)c1COc1ccc(/C=C/c2cccc(C(=O)O)c2)c(Cl)c1 | 95.1% and 94.7% | 99.7 | 94.5 | 98.6 | 95.5 | 97.3 | 69.3 | 82 |
| Cc1ccc(Cl)cc1N(CC(=O)Nc1c(F)cccc1F)S(C)(=O)=O | 104% and 111% | 116 | 99.5 | 106 | 102 | 105 | 110 | 124 |
| CC1(C)CCC(C)(C)c2cc(NC(=O)c3ccc(C(=O)O)cc3)ccc21 [Tamibarotene] | 94.1% and 91.6% | 90.8 | 93.1 | 99.2 | 88.8 | 98.3 | 37.4 | 61.5 |
| O=c1cc(-c2ccccc2)oc2c1ccc1ccccc12 [alpha-Naphthoflavone] | 94.2% and 87.3% | 95.9 | 90.5 | 96.5 | 117 | 109 | 86.5 | 99.7 |
| CCN1C(=O)CNc2ncc(-c3ccc(-c4nc[nH]n4)nc3C)nc21 | 13.8% and 18.5% | 23.9 | 27.5 | 27.6 | 9.85 | 11.8 | 8.07 | 16.1 |
| C[C@H](CSC(=O)c1ccccc1)C(=O)N1C[C@@H](Sc2ccccc2)C[C@H]1C(=O)O [Zofenopril calcium] | 106% and 100% | 106 | 104 | 96.9 | 98.3 | 108 | 116 | 121 |
| C[C@H](Cn1cnc2c(N)ncnc21)OCP(=O)(O)O [Tenofovir (Viread)] | 101% | 98.5 | 97.2 | 101 | 105 | 98.3 | 106 | 109 |
| COCCOC(=O)C1=C(C)NC(C)=C(C(=O)OC/C=C/c2ccccc2)C1c1cccc([N+](=O)[O-])c1 (stereo unspecified) [Cilnidipine] | 87.1% and 86.8% | 81.2 | 88.1 | 98.1 | 78.8 | 81.6 | 78.9 | 74.5 |
| C=C[C@@](C)(/C=C/c1ccc(O)cc1)CCC=C(C)C [Bakuchiol] | 98.5% and 98.7% | 95.3 | 87.8 | 83 | 87.3 | 90.1 | 83.1 | 81.6 |
| O=C1Cc2c([nH]c3ccc(Br)cc23)-c2ncccc2N1 [1-Azakenpaullone] | 109% and 116% | 104 | 122 | 127 | 128 | 122 | 153 | 148 |
| CC(C)OC(=O)CCC/C=C\C[C@@H]1[C@@H](/C=C/[C@@H](O)COc2cccc(C(F)(F)F)c2)[C@H](O)C[C@@H]1O [Travoprost] | 67.1% and 66.4% | 65 | 57.9 | 40.1 | 79.1 | 94.4 | 23.5 | 37.8 |
| COc1cc(CCC(C)=O)ccc1O [Vanillylacetone] | 104% and 93.6% | 91.8 | 100 | 108 | 101 | 101 | 97.8 | 108 |
| OC[C@H]1O[C@@H](n2cnc3c(O)nc(O)nc32)[C@H](O)[C@@H]1O [Xanthosine] | 101% and 100% | 96 | 99.9 | 101 | 99.6 | 98.5 | 93.2 | 99.7 |
| CN1CCN(Cc2ccc(Nc3ncc(Cl)c(Nc4ccccc4S(=O)(=O)N(C)C)n3)cc2)CC1 | 42.8% and 43% | 47.6 | 30.3 | 4.7 | 11.3 | 0.64 | 2.24 | 10.3 |
| CN1CCN(c2ccc3nc(-c4c(N)c5c(F)cccc5[nH]c4=O)[nH]c3c2)CC1 [Dovitinib (TKI258) Lactate] | 5.06% and 10.2% | 8.08 | 9.85 | 12 | 0.28 | 0.3 | 0.28 | 0.65 |
| C/C=C(\C)C(=O)OC1c2c(ccc3ccc(=O)oc23)OC(C)(C)C1OC(=O)/C(C)=C/C (stereo unspecified) [Paeruptorin B] | 92.7% and 97.1% | 89.7 | 86.9 | 96.3 | 89.7 | 92.3 | 93.8 | 103 |
| COc1cc(/C=C/C(=O)O[C@H]2[C@H](O)[C@@H](CO)O[C@@]2(CO)O[C@H]2O[C@H](CO)[C@@H](O)[C@H](O)[C@H]2O)ccc1O [Sibiricose A5] | 113% and 112% | 115 | 108 | 99.2 | 110 | 112 | 107 | 95.7 |
| C[C@@]1(CO)C[C@@H](O)C[C@@]2(C)[C@@H]3CC[C@](C)([C@@H](O)CO)C=C3CC[C@H]12 [Kirenol] | 98.1% and 101% | 97.7 | 89.3 | 96.2 | 107 | 104 | 94.6 | 101 |
| CCCC(CCC)C(=O)O [Divalproex sodium] | 105% and 102% | 103 | 101 | 111 | 105 | 105 | 93.3 | 108 |
| CCCCCCCCCCCCCCCCO [1-Hexadecanol] | 102% and 92.5% | 98.6 | 100 | 109 | 101 | 103 | 94.5 | 116 |
| CCCNC(=O)c1cn2ncnc(Nc3cc(C(=O)NC4CC4)ccc3C)c2c1C | 90.9% and 95.7% | 93.3 | 99.5 | 101 | 91.8 | 95.8 | 91.3 | 95.9 |
